Pf growth 96h = inhibits malaria parasite growth, 96 h. P. falciparum luciferase reporter growth, 96 h. Potency, µM (series often up to 28.7 µM), without a hit: at the top dose activity change, negative = inhibition, usual class: inhibitors. 6.9% of 320,000 active. AID 504834; note: potency is the fitted concentration of half-maximal effect; % is set by controls: 0 for no effect and ±100 for the full control effect
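P. falciparum expressing integrated firefly luciferase grown in erythrocytes (2% hematocrit, 0.05% parasitemia final) with compounds for 96 hours at 37 C, 5% CO2. Growth inhibition read as loss of luminescence after adding luciferase detection reagent.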
Shiga inhibitor = blocks Shiga toxin action in Vero cells; 9.2% of 290,000 active; inhibition, % at 38.7 µM; Vero cells, Shiga toxin protein synthesis inhibition reporter; in the data active = inhibition mostly above about 28%, no sharp cut-off; inactive = mostly below about 43%; note: 0% is about no effect
Pf growth 48h = P. falciparum growth inhibition at 48 hours (one generation) | P. falciparum luciferase growth in erythrocytes, 48 h | Potency, µM (titrated, usually from 28.7 µM), inactives show top-dose activity change, negative = inhibition, usual class: inhibitors | 5.9% of 310,000 active | AID 504832; note: potency is the fitted concentration of half-maximal effect; % is set by controls: 0 for no effect and ±100 for the full control effect
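Luminescence readout; reporter = integrated firefly luciferase in P. falciparum. RBC culture at 2% hematocrit, 0.1% parasitemia final, 37 C/5% CO2; decreased signal taken as growth inhibition.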
Giardia FBPA inh = Giardia lamblia aldolase inhibition; A8B2U2; purified Giardia FBPA; Potency, µM (highest dose often 59.6 µM), for inactives: at the top dose activity, negative = inhibition, usual class: inhibitors; 0.71% of 290,000 active; AID 2451; note: potency is the fitted concentration of half-maximal effect; % is set by controls: 0 for no effect and ±100 for the full control effect; nearly all actives have a fitted effect of over 55% in size
Target sequence (A8B2U2 whole entry, looked up): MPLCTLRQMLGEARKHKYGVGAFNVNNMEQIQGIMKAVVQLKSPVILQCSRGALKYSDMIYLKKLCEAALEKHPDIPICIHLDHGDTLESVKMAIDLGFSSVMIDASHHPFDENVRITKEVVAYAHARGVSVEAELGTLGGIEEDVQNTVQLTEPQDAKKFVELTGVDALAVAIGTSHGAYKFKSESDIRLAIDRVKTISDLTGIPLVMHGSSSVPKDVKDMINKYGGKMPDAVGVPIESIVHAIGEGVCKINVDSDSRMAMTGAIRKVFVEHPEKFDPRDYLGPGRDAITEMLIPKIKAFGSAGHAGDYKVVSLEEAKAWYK
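40 nM FBPA preincubated 10 min at RT with compound (up to 57.5 uM final), then substrate plus GAPDH/TPI/NAD/arsenate coupling and diaphorase/resazurin added. Fluorescence read after 20 min at RT, 525/598 nm.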
Cycloheximide cs = counter-screen for Shiga toxin inhibitors: cycloheximide protein synthesis inhibition. AID 2314. 12% of 300,000 active. max response, %. cell reporter, cycloheximide protein synthesis inhibition counterscreen; in the data active = max response mostly above about 13%, no sharp cut-off; inactive = mostly below about 14%; note: read at 38.3 µM for the half of the compounds with a filed dose; 0% is about no effect
NS1 function inh = blocks influenza NS1 protein function. AID 2326. 0.4% of 270,000 active. Potency, µM (highest dose often 46.1 µM), for inactives: top-dose activity, positive = more growth; calls by dose curve; note: potency is the fitted concentration of half-maximal effect; actives are rising curves; nearly all actives have a fitted effect of over 50% in size
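Read-out: OD600 growth recovery of NS1-expressing budding yeast. Cells grown overnight at 30C in -URA glucose medium, washed, resuspended and diluted 1:100 in 2% galactose assay medium, pH 6.0. Same strain lacking NS1 served as positive control.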
* marks the source's active call; other numbers are inactive results; ? = inconclusive; nt = not tested or not shown; + = active, no number; ! = a repeat was not active. The list is not random: actives were taken first. Their share in the collection is about 21%. Unless noted, calls come from the whole dose curve; as a rule, active = well fitted curve in the direction sought with a large enough effect; inconclusive = small, poorly fitted or top-dose-only effect, or another doubt; inactive = no such curve, though single readings can be large; an effect the other way counts as inactive or inconclusive.

SMILES	Pf growth 96h	Shiga inhibitor	Pf growth 48h	Giardia FBPA inh	Cycloheximide cs	NS1 function inh
CCOC(=O)Nc1ccc2c(CN3C(=O)NC4(CCCC4)C3=O)cc(=O)oc2c1	?	15.4	?	3.0%	9.6	9.5%
O=C(Nc1ncc([N+](=O)[O-])s1)c1cccs1	11.4%	26.6*	140.5%	0.0%	36.7*	-148.4%
Cc1cc(C)cc(NC(=O)c2ccc(N3C(=O)C4CCCCC4C3=O)cc2)c1 (centres undefined)	20.0%	2.5	-9.2%	12.0%	5.7	-2.2%
COc1ccccc1CNC(=O)CSc1ccsc1[N+](=O)[O-]	-4.4%	85.3*	89.7%	-1.7%	43.2*	nt
O=C1NN(c2ccccc2)C(=O)/C1=C\c1coc2ccc(O)cc2c1=O	37.7%	20.5	-2.2%	5.9%	11.1	9.8%
CCn1c2ccccc2c2cc(N=C3SC(CC(=O)Nc4ccccc4)C(=O)N3C)ccc21 (centres undefined)	?	-3.4	?	0.7%	-1.7	8.2%
C/C=C/C=C(/NC(=O)c1ccccc1)C(=O)Nc1ccccc1	-25.8%	-16.8	2.3%	nt	-2.1	5.1%
COC(=O)c1sc(N)c(C(=O)OC)c1COC(=O)CCNS(=O)(=O)c1ccc(C)cc1	10.4µM*	-7.0	?	0.3%	1.0	-5.1%
CCOc1ccc(NC(=O)C2CCC(CNc3c(N4CCC(C)CC4)c(=O)c3=O)CC2)cc1 (centres undefined)	2.33µM*	-7.7	4.15µM*	2.6%	-3.2	2.7%
N#Cc1cc(-c2ccc(Cl)cc2)cnc1Sc1ccccc1	?	-12.5	0.2%	-0.9%	11.0	13.5%
Cc1ccccc1NC(=S)c1nc2ccccc2[nH]1	-21.1%	+	3.29µM*	?	41.6*	-66.3%
CCN(CC)CCOC(=O)c1ccc(NC(=O)C(C)NC(=O)C23CC4CC(CC(C4)C2)C3)cc1 (centres undefined)	11.7µM*	-8.2	-25.7%	6.1%	-3.8	5.3%
CN(Cc1ccccc1)C(=O)CSc1nc2ccccc2c(=O)n1Cc1ccco1	?	38.6	-10.8%	-1.2%	37.8*	-7.2%
Cc1cnccc1NC(=O)c1cccs1	42.6%	-5.1	3.5%	2.2%	-1.6	-5.4%
O=C(CNC(=O)c1ccc(Cl)cc1Cl)OCC(=O)N1CCCC1	6.9%	nt	11.0%	nt	nt	nt
Cc1ccc2c(c1)N(C(=O)CCC(=O)NCCN1CCOCC1)CCO2	-11.9%	-5.2	17.8%	-5.2%	-1.2	-12.2%
C=C1C(=O)O[C@H]2[C@H]1[C@@H](O)CC(=C)[C@@H]1CC(=O)[C@@H](C)[C@H]21	?	36.0*	?	-4.3%	31.7*	0.9%
CN(CC(=O)Nc1ccccc1Br)C(=O)c1cccnc1Nc1cccc(C(F)(F)F)c1	?	21.7	?	nt	9.9	-75.9%
CC(C)N1C(=O)S/C(=C\c2ccc(-c3ccc(Cl)c(C(=O)O)c3)o2)C1=O	157.5%	153.2*	115.6%	-4.5%	76.0*	16.8%
COc1ccc(C2/C=C\CN(C(=O)Nc3ccccc3-c3ccccc3)CC(=O)N2Cc2ccc(F)cc2)cc1 (centres undefined)	13.1µM*	151.7*!	13.1µM*	-2.2%	62.0*!	?
O=C(Nc1nc2ccccc2[nH]1)c1cccc([N+](=O)[O-])c1	8.2%	58.5*	0.0%	9.9%	46.6*	-0.4%
O=C(NCc1ccccn1)c1nc(Cn2cc([N+](=O)[O-])cn2)no1	?	-15.3	?	-8.2%	-3.9	-28.3%
COc1cc2c(cc1OC)C1CCC3=C([C@H](C)OC3=O)N1CC2 (some centres undefined)	nt	nt	nt	-13.4%	nt	nt
Nc1nonc1C(=O)N/N=C/c1ccc(-c2cccc(C(=O)O)c2)o1	?	50.8*	24.8%	-14.5%	29.3*	nt

Bioassay records as filed in PubChem BioAssay.
